# Assay results as given in publication PMC5540273 (PLoS ONE, 2017).
# Key:
# [1] = system: TXK
# [2] = system: ZAK
# [3] = system: AAK1; conditions: concentration: 1 μM, replicates: in singlicate; n = 1
# [4] = system: ABL1-nonphosphorylated; conditions: concentration: 1 μM, replicates: in singlicate; n = 1
# [5] = system: ABL1-phosphorylated; conditions: concentration: 1 μM, replicates: in singlicate; n = 1
# [6] = system: ABL2; conditions: concentration: 1 μM, replicates: in singlicate; n = 1
# [7] = system: ACVR1B; conditions: concentration: 1 μM, replicates: in singlicate; n = 1
# [8] = system: T1, p38-alpha
# T1 construct: gene MAPK14
# [9] = system: TTK
# [10] = system: T2, VPS34
# T2 construct: gene PIK3C3
# [11] = system: T3, VEGFR2
# T3 construct: gene KDR
# [12] = system: VRK2
# [13] = system: T4, TRKC
# T4 construct: gene NTRK3
# [14] = system: T5, YSK4
# T5 construct: gene MAP3K19
# [15] = system: WNK4
# [16] = system: WEE1
# [17] = system: TYK2(JH2domain-pseudokinase)
# [18] = system: T6, p38-beta
# T6 construct: gene MAPK11
# [19] = system: TYK2(JH1domain-catalytic)
# 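For %Inh in this document: KINOMEscan kinase panel screen.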
# 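For Kd in this document: kd values determined as follow-up on hits from a single-replicate KINOMEscan panel screen.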
smiles,measurement,setting,value
Cn1cncc1C(=O)NC1CCN(c2ccnc(Nc3ccc(F)cc3)n2)C1 (stereo not drawn) [GSK1379717],Kd,[1],> 10000 nM
same,Kd,[2],> 10000 nM
same,%Inh,[3],31%
same,%Inh,[4],0%
same,%Inh,[5],4%
same,%Inh,[6],0%
same,%Inh,[7],0%
Cc1ccccc1-c1cc(-c2c[nH]nc2-c2ccccn2)ccn1 [GW680061],Kd,[8],130 nM
same,%Inh,[3],0%
same,%Inh,[4],0%
same,%Inh,[5],0%
same,%Inh,[6],17%
same,%Inh,[7],0%
Cc1cccc2c(-c3ccncn3)c(-c3ccc(F)cc3)nn12 [GW515532],Kd,[8],1300 nM
same,%Inh,[3],0%
same,%Inh,[4],0%
same,%Inh,[5],0%
same,%Inh,[6],2%
same,%Inh,[7],2%
CC(=O)c1c(C)c2cnc(Nc3ccc(N4CCNCC4)cn3)nc2n(C2CCCC2)c1=O,Kd,[9],9.2 nM
same,%Inh,[3],0%
same,%Inh,[4],28%
same,%Inh,[5],0%
same,%Inh,[6],0%
same,%Inh,[7],0%
Cc1c(Cn2c3ccccc3n3c(=O)cc(N4CCOCC4)nc23)cccc1C(F)(F)F [GSK2306394],Kd,[10],> 10000 nM
same,%Inh,[3],0%
same,%Inh,[4],0%
same,%Inh,[5],0%
same,%Inh,[6],11%
same,%Inh,[7],0%
Cc1ccccc1Cn1ccn2c(=O)cc(N3CCOCC3)nc12 [GSK2269905],Kd,[10],180 nM
same,%Inh,[3],24%
same,%Inh,[4],0%
same,%Inh,[5],0%
same,%Inh,[6],11%
same,%Inh,[7],0%
Cn1cnc2c(N)ncnc21 [SKF-97623],Kd,[11],> 10000 nM
same,Kd,[12],> 10000 nM
same,%Inh,[3],0%
same,%Inh,[4],21%
same,%Inh,[5],0%
same,%Inh,[6],2%
same,%Inh,[7],0%
Fc1ccc(-c2nc[nH]c2-c2ccncc2)cc1 [SB-217360],Kd,[8],67 nM
same,%Inh,[3],0%
same,%Inh,[4],4%
same,%Inh,[5],33%
same,%Inh,[6],0%
same,%Inh,[7],13%
FC(F)(F)c1ccccc1-c1cc(-c2c[nH]nc2-c2ccccn2)ccn1 [GW679396],Kd,[8],310 nM
same,%Inh,[3],21%
same,%Inh,[4],0%
same,%Inh,[5],0%
same,%Inh,[6],1%
same,%Inh,[7],0%
CNCc1ccc2nc(NC(=O)c3ccc(C(C)(C)C)cc3)cn2c1,Kd,[8],> 10000 nM
same,%Inh,[3],0%
same,%Inh,[4],13%
same,%Inh,[5],12%
same,%Inh,[6],1%
same,%Inh,[7],0%
O=c1cc(N2CCOCC2)nc2n(Cc3ccccc3F)ccn12 [GSK2297428],Kd,[10],68 nM
same,%Inh,[3],5%
same,%Inh,[4],0%
same,%Inh,[5],0%
same,%Inh,[6],8%
same,%Inh,[7],0%
COC(=O)c1cccc(NC(=O)NC2CCN(c3ccnc(Nc4ccc(OC)cc4)n3)C2)c1 (stereo not drawn) [GSK1379746],Kd,[13],1000 nM
same,%Inh,[3],18%
same,%Inh,[4],0%
same,%Inh,[5],0%
same,%Inh,[6],13%
same,%Inh,[7],0%
O=C1NC(=O)C(c2ccc(Cl)cc2)=C1Nc1cccc(Cl)c1 [SB-317651],Kd,[10],300 nM
same,Kd,[12],> 10000 nM
same,%Inh,[3],0%
same,%Inh,[4],47%
same,%Inh,[5],0%
same,%Inh,[6],0%
same,%Inh,[7],0%
Cc1ccc(NC(=O)Nc2ccccc2)cc1-c1ccc(C(=O)Nc2ccncc2)cc1 [GSK1398471],Kd,[14],71 nM
same,%Inh,[3],8%
same,%Inh,[4],0%
same,%Inh,[5],0%
same,%Inh,[6],16%
same,%Inh,[7],0%
COc1nccc(-c2c(-c3ccc(F)cc3)ncn2CCCN2CCOCC2)n1 [SB-282852],Kd,[8],160 nM
same,%Inh,[3],0%
same,%Inh,[4],55%
same,%Inh,[5],41%
same,%Inh,[6],49%
same,%Inh,[7],0%
O=C1NC(=O)C(c2ccc(Cl)cc2)=C1Nc1ccc(O)cc1 [SB-340867],Kd,[9],5500 nM
same,%Inh,[3],3%
same,%Inh,[4],28%
same,%Inh,[5],0%
same,%Inh,[6],0%
same,%Inh,[7],0%
CNc1cc(-c2ccc3c(N)n[nH]c3c2)nc(N)n1 [GSK2224810],Kd,[15],> 10000 nM
same,%Inh,[3],64%
same,%Inh,[4],0%
same,%Inh,[5],0%
same,%Inh,[6],0%
same,%Inh,[7],21%
Nc1cccc(-c2ccc3c(N)n[nH]c3c2)n1 [GSK2192730],Kd,[14],130 nM
same,%Inh,[3],56%
same,%Inh,[4],10%
same,%Inh,[5],0%
same,%Inh,[6],0%
same,%Inh,[7],0%
Cl.Cl.Cl.N#Cc1ccc(CCNc2nccc(-c3cccc(CN4CCNCC4)c3)n2)cc1 [GSK2137462],Kd,[16],> 10000 nM
same,Kd,[15],> 10000 nM
same,%Inh,[3],14%
same,%Inh,[4],10%
same,%Inh,[5],0%
same,%Inh,[6],9%
same,%Inh,[7],0%
COc1cccc(CNC(=O)NC2CCN(c3ccnc(Nc4ccc(F)cc4)n3)C2)c1 (stereo not drawn) [GSK1379723],Kd,[1],> 10000 nM
same,Kd,[2],> 10000 nM
same,%Inh,[3],6%
same,%Inh,[4],0%
same,%Inh,[5],1%
same,%Inh,[6],8%
same,%Inh,[7],0%
CN1c2ccc(-c3ccc(C(N)=O)cc3)cc2-c2[nH]ncc2S1(=O)=O,Kd,[17],930 nM
same,%Inh,[3],39%
same,%Inh,[4],36%
same,%Inh,[5],9%
same,%Inh,[6],0%
same,%Inh,[7],3%
Fc1ccc(-c2nn3cccc(F)c3c2-c2ccncc2)cc1 [GW475620],Kd,[8],140 nM
same,%Inh,[3],13%
same,%Inh,[4],0%
same,%Inh,[5],0%
same,%Inh,[6],2%
same,%Inh,[7],23%
Cc1ccc(NC(=O)Nc2ccccc2F)cc1-c1ccc(C(=O)Nc2ccncc2)cc1 [GSK1398477],Kd,[14],1500 nM
same,%Inh,[3],28%
same,%Inh,[4],7%
same,%Inh,[5],0%
same,%Inh,[6],31%
same,%Inh,[7],3%
Cc1ccc(NC(=O)Nc2ccc(Cl)c(C(F)(F)F)c2)cc1-c1ccc(C(=O)Nc2ccncc2)cc1 [GSK1398470],Kd,[8],310 nM
same,Kd,[18],90 nM
same,%Inh,[3],3%
same,%Inh,[4],1%
same,%Inh,[5],0%
same,%Inh,[6],34%
same,%Inh,[7],5%
Nc1nccc(-c2c(-c3ccc(F)cc3)ncn2C2CCN(Cc3ccccc3)CC2)n1 [SB-219980],Kd,[8],46 nM
same,%Inh,[3],0%
same,%Inh,[4],0%
same,%Inh,[5],0%
same,%Inh,[6],0%
same,%Inh,[7],0%
COc1ccc(CSc2nnc(-c3ccc4nccn4c3)o2)cc1C(F)(F)F,Kd,[14],22 nM
same,%Inh,[3],16%
same,%Inh,[4],28%
same,%Inh,[5],13%
same,%Inh,[6],21%
same,%Inh,[7],23%
O=C(Nc1n[nH]c2nc(-c3cccs3)c(Br)cc12)C1CC1 [SB-735297],Kd,[14],200 nM
same,%Inh,[3],10%
same,%Inh,[4],52%
same,%Inh,[5],30%
same,%Inh,[6],0%
same,%Inh,[7],0%
COC(=O)C(Cc1ccccc1)NC(=O)NC1CCN(c2ccnc(Nc3ccc(F)cc3)n2)C1 (stereo not drawn) [GSK1379714],Kd,[14],1400 nM
same,%Inh,[3],0%
same,%Inh,[4],0%
same,%Inh,[5],0%
same,%Inh,[6],0%
same,%Inh,[7],0%
c1ccc(-c2ccnc3[nH]ccc23)cc1 [SB-693578],Kd,[14],470 nM
same,%Inh,[3],68%
same,%Inh,[4],0%
same,%Inh,[5],4%
same,%Inh,[6],16%
same,%Inh,[7],0%
O=C(Nc1n[nH]c2cc(-c3ccsc3)ccc12)C1CC1 [SB-732932],Kd,[14],120 nM
same,%Inh,[3],56%
same,%Inh,[4],47%
same,%Inh,[5],11%
same,%Inh,[6],18%
same,%Inh,[7],21%
Fc1ccc(-c2nc3n(c2-c2ccncc2)CCS3)cc1 [GI98581],Kd,[8],130 nM
same,%Inh,[3],1%
same,%Inh,[4],0%
same,%Inh,[5],0%
same,%Inh,[6],9%
same,%Inh,[7],15%
Cn1cncc1-c1cc2c(Nc3ccc(OCc4ccccc4)cc3)ncnc2cn1 [GW281179],Kd,[19],> 10000 nM
same,%Inh,[3],20%
same,%Inh,[4],0%
same,%Inh,[5],0%
same,%Inh,[6],12%
same,%Inh,[7],0%
CC(=O)c1cccc(NC(=O)NC2CCN(c3ccnc(Nc4ccc(F)cc4)n3)C2)c1 (stereo not drawn) [GSK1379710],Kd,[13],94 nM
same,%Inh,[3],16%
same,%Inh,[4],0%
same,%Inh,[5],0%
same,%Inh,[6],0%
same,%Inh,[7],0%
